From PubChem
A selection: hits, their analogues and other compounds. The true share with any hit is near 0.9%.
CDC25B-CDK2 inh – human CDC25B-CDK2/CyclinA binding inhibition; P30305+P24941; HTRF CDC25B-CDK2/CyclinA binding, anti-His/anti-Flag; active compounds read high; z-score (test concentration not listed); 94,000 tested, 0.72% active; in the data active = z-score above about 3.2
HIV TAR-Tat – HIV-1 TAR-Tat binding disruption. HIV-1 TAR RNA, Tat peptide displacement FRET; active compounds read high. z-score (concentration not given with the values). 100,000 tested, 0.6% active. AID 1259389; active = z-score of 3 or more in at least 2 runs
* hit, by the source's call; . = no result shown.

SMILES	CDC25B-CDK2 inh	HIV TAR-Tat
CCc1ccc2nc(Nc3ncc4c(n3)CC(c3ccco3)CC4=O)nc(C)c2c1 (stereo not given)	13.8	31.6*
O=C(O[C@@H]1Cc2c(O)cc(O)cc2O[C@@H]1c1cc(O)c(O)c(O)c1-c1c([C@H]2Oc3cc(O)cc(O)c3C[C@H]2OC(=O)c2cc(O)c(O)c(O)c2)cc(O)c(O)c1O)c1cc(O)c(O)c(O)c1	.	28.8*
Cc1cc(C)n2c(n1)nc1ccccc12	-2.13	.
CCc1nnc2sc(NC(=O)c3ccco3)nn12	-1.65	1.5
CCC(=O)N1c2ccc(C)cc2C(=C2SC(C(=O)OC)=C(C(=O)OC)S2)C(=S)C1(C)C	0.15	1.03
O=C(Nc1ccc2c(c1)OCO2)C1Cc2ccccc2N1C(=O)c1ccccc1 (stereo not given)	.	1.06
COCCN(Cc1ccc(Cl)cc1)Cc1cc(=O)c2cc(C)ccc2[nH]1	.	0.94
CN1C(C(=O)Nc2sc3c(c2C(N)=O)CCCC3)=CC(c2ccco2)=NS1(=O)=O	-1.43	0.79
O=C(Cn1cc(S(=O)(=O)c2ccc(F)cc2)c(=O)c2cc(Cl)ccc21)Nc1ccc(F)cc1	-0.83	-2.46
CCOC(=O)c1nn(-c2ccccc2)c(=O)c2c(N)scc12	19.2*	-4.87
O=S(=O)(NC1CCCCC1Nc1ccc(F)cc1)c1ccccc1 (stereo not given)	8.62*	2.87
Cc1cccn2c(=O)c(C(=O)NCCCN3CCN(C)CC3)cnc12	.	1.71
CN1C(C(=O)Nc2sc3c(c2C#N)CCC3)=CC(c2ccco2)=NS1(=O)=O	-0.91	6.12*
CN(CC(=O)NC1CCCCC1)S(=O)(=O)c1ccc(C(=O)N2CCOCC2)s1	.	1.69
CCc1nn2c(=O)cc(CSc3n[nH]c(-c4ccccc4)n3)nc2s1	.	0.25
O=C(O)c1ccc(-c2cc(C(=O)O)c3c(-c4ccccc4)[nH]nc3n2)cc1	.	1.84
O=C(NCc1cccs1)c1ccc(N2CCOc3ccc(Cl)cc32)s1	.	0.61
O=C(Cn1ncc2c1-c1ccccc1OC2)N1CCCC1	-1.09	.
Cc1cc(C)cc(Nc2c3c(nc4ncnn24)CCCC3)c1	.	0.3
Cc1cc(C)c(S(=O)(=O)Nc2cc(Br)c(O)c3ccccc23)c(C)c1	18.6*	.
O=S(=O)(c1ccccc1)N1CCN(c2nc3ccccc3n3cccc23)CC1	-1.19	2.08
Cc1nc2sccn2c1C(=O)NN	15.1*	.
O=C(Nc1ccc2snnc2c1)NC1CCCC1	2.01	1.54
O=C1C2ON(c3ccc(Cl)cc3)C(c3cccs3)C2C(=O)N1c1ccccc1 (stereo not given)	0.66	.
NS(=O)(=O)c1ccc(Nc2cc(-c3ccco3)cs2)cc1	17.2*	.
SMILES	CDC25B-CDK2 inh	HIV TAR-Tat
O=C(C(=O)N(Cc1ccccc1)Cc1ccccc1)c1c[nH]c2ccccc12	-1.18	0.74
CCOC(=O)c1ccc(NC(=O)C(=O)N/N=C/c2ccc(SC)cc2)cc1	-3.1	.
CCOCCCNc1ncc2c(n1)CC(c1ccco1)CC2=O (stereo not given)	-0.75	.
CC(=O)C(C(C)=O)C1=C([N+](=O)[O-])C(=O)C(=O)c2ccccc21	3.55*	.
Cc1nc2ncnn2c(NCc2ccccc2Cl)c1C	.	0.92
COc1cc(NC(=O)NC(C)C)cc2sc(NS(=O)(=O)c3ccccc3)nc12	.	2.11
Cc1sc2ncnc(Nc3ccc4c(c3)OCO4)c2c1C	.	0.84
Cc1cccc(-n2nnc(-c3nc(-c4ccc(F)cc4)no3)c2N)c1	.	1.38
Cc1cc(N(C)C)nc(N2CCN(C(=O)Nc3ccc(F)cc3)CC2)n1	.	0.87
Cc1c(C(=O)NCc2ccco2)cc(-c2ccccc2)n1CCCN1CCOCC1	-2.31	.
O=c1cc2nc(-c3ccco3)nc(SCc3cc(=O)n4nc(C5CCCCC5)sc4n3)n2[nH]1	.	3.34*
O=C(NCC1CCCO1)Nc1cccc(-c2nnc(-c3ccccc3)o2)c1 (stereo not given)	.	-0.91
C=CCOc1ccc(C2CC(=O)Nc3c2c(C)nn3-c2nncc(-c3ccc(F)cc3)n2)cc1 (stereo not given)	-1.66	15.8*
O=c1c2cccnc2n(Cc2ccccc2F)n1-c1ccccc1	-0.44	0.73
O=C(Nc1cccc(F)c1)c1cnc2sc3c(n2c1=O)CCCC3	.	1.25
CSc1ccc(CCNS(=O)(=O)c2ccc3c(c2)CCCC(=O)N3)cc1	.	-0.53
CCn1c(=O)n(CC)c2cc(NC3=C(C(=O)N4CCOCC4)S(=O)(=O)c4ccccc43)ccc21	.	1.44
CC1Sc2cc(S(=O)(=O)NC(C)c3ccccc3)ccc2NC1=O (stereo not given)	.	1.93
N#CC1=C2SCN(c3ccc(F)cc3)CN2C(=O)CC1c1c(F)cccc1Cl (stereo not given)	1.25	-0.67
CCSc1nc2c(c(=O)[nH]1)C(c1cccc(O)c1)CC(=O)N2 (stereo not given)	-1.39	0.62
CCN(CC)c1ccc(NC(=O)C2=C(C)C(=O)OC23CCCCC3)c(C)c1	-1.29	0.36
COc1ccc(C2CC(=O)N3CN(c4ccc(C)c(C)c4)CSC3=C2C#N)c(OC)c1 (stereo not given)	3.69*	-1.36
CN(C)CCN(Cc1ccccc1)C(=O)Cn1ncc2c([nH]c3ccccc32)c1=O	.	0.43
CCOC(=O)c1cc(C#N)c(Oc2ccccc2)nc1C(F)(F)F	22.4*	.
Cc1sc2c(c1C)CSC(C(=O)NCc1ccco1)=C2	.	3.56*
SMILES	CDC25B-CDK2 inh	HIV TAR-Tat
CC(Sc1nnc(-c2ccncc2)o1)C(=O)Nc1ccc2c(c1)OCCO2 (stereo not given)	10.6*	1.27
COc1ccc(C(=O)CC(=O)c2ccc[nH]c2=O)cc1	-1.45	0.66
CSc1ccc(C2C(C#N)=C(N)Oc3c2ccc2ccccc32)cc1 (stereo not given)	-0.13	-0.49
C=CCN1/C(=C/c2cc[n+](C)cc2)Sc2ccccc21	0.36	4.14*
CC1Cc2cc(S(=O)(=O)NCC3CCCO3)ccc2N1C(=O)C1CCC1 (stereo not given)	.	0.45
Cc1ccc(S(=O)(=O)NC(=O)Nc2ncc3c(n2)CC(c2ccco2)CC3=O)cc1 (stereo not given)	8.34*	2.79
O=C(O)Cn1ncc2c1-c1ccoc1CC2	11.3*	0.9
COc1ccc(NC2=NS(=O)(=O)C(c3cccc(Br)c3)=C2C)c(OC)c1	-3.99	-0.44
COc1ccc(C2=Nc3cccnc3NC(=O)C2)cc1	15.7*	-5.05
CCCCCCCCCCCCCCCC(=O)OC[C@H](O)[C@H]1OC(=O)C(O)=C1O	.	17.2*
O=C(CCCN1C(=O)c2cccnc2Oc2ccccc21)NCCc1cccs1	.	1.51
O=C(Nc1cc(-c2nc3ncccc3o2)ccc1Cl)c1ccc(-c2ccccc2)cc1	1.06	.
O=C1C(=O)N(Cc2ccccc2)c2ccccc21	0.31	2
COc1ccc(C2CC(=O)N3CN(c4ccc(Cl)cc4)CSC3=C2C#N)c(OC)c1 (stereo not given)	5.97*	0.43
CCC(=O)N1c2ccc(S(=O)(=O)CCC(=O)Nc3ccc(F)cc3)cc2CC1C (stereo not given)	.	0.18
CC(=O)Oc1cc2c(C(=O)NC3CCS(=O)(=O)C3)c(C)oc2c2ccccc12 (stereo not given)	9.98*	-7.68
O=C1c2ccncc2C(=O)N1c1ccccc1F	.	-0.22
O=C(CSc1nc(-c2cccs2)nc2cc(=O)[nH]n12)Nc1ccccc1	.	0.68
